# Assay results reported in PubChem BioAssay AID1490 (National Center for Advancing Translational Sciences (NCATS), 2009).
# “And” between values parts separate entries of the source, which are not always exact repeats. Identical values can stand only once. About 11,000 (3.5%) of roughly 310,000 compounds were called active. Another 4% or so got no clear call; they are omitted. Calls follow the shape of the dose curve; as a rule, active = well fitted inhibition curve with a large enough effect; inconclusive = small, poorly fitted or top-dose-only effect, or another doubt; inactive = no such curve, though single readings can be large or run the other way. For the sample, actives were picked, then their nearest neighbours and some compounds at random.
# Biological target: 4'-phosphopantetheinyl transferase ffp (Bacillus subtilis) (UniProt Q9F4F7)
# Test: qHTS Assay for Inhibitors of Bacillus subtilis Sfp phosphopantetheinyl transferase (PPTase);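 also: the enzyme is Sfp with the accession as filed and its product quenches rhodamine fluorescence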;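 as to largest response in the series, negative = inhibition: 0% = enzyme reaction without inhibitor and -100% = no enzyme wells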
# Conditions: Biochemical Sfp PPTase activity
# Procedure, shortened: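 Sfp 15 nM + cpd, 15 min RT; start w/ rhodamine-CoA 5 uM, BHQ-2-YbbR 12.5 uM (final); 50 mM Hepes pH 7.6, 10 mM MgCl2, 0.01% NP-40, 0.01% BSA; read 525/598 nm at 0 and 30 min.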
# Potency is read from the fitted curve at half-maximal effect.
SMILES,"largest response in the series, negative = inhibition",Potency
CN(CC(=O)Nc1ccc(Cl)cc1)C(=O)CNC(=O)c1ccc2ccccc2c1,1.11% (inactive),
O=C(NC(=S)Nc1ccc(Cl)cc1Cl)C1CC1,8.51% (inactive),
CC1(c2ccc3ccccc3c2)NC(=O)NC1=O (stereo not drawn),12% (inactive),
Cc1cc(C)n(-c2nc(O)cc(=O)[nH]2)n1,,15.8 µM (active)
Cc1cc(C)c(C#N)c(N2CCC(C(N)=O)CC2)n1,15.7% (inactive),
Cc1ccccc1CNC(=O)CCC(=O)N1Cc2ccccc2Oc2ncccc21,19% (inactive),
N[C@@H](Cc1ccccc1)C(=O)N1CCC(C(=O)NCC(=O)Nc2ccc(F)cc2)CC1,-3.37% (inactive),
O=C(c1cc2ccccc2o1)N1CCN(Cc2ccccc2)CC1,8.96% (inactive) and -10.3% (inactive),
CCCC(=O)N(CCN1CCOCC1)c1nc2ccc(OCC)cc2s1,4.61% (inactive),
CSc1nc2ccccc2c(=O)n1Cc1ccc(F)cc1,-16.2% (inactive),
Cc1ccc(CC2CC(=O)N(c3nc(C)cc(C)n3)C2=O)cc1 (stereo not drawn),0.267% (inactive),
CCC(c1nnnn1C1CCCC1)N1CCN(C(=O)c2ccco2)CC1 (stereo not drawn),6.92% (inactive),
O=[N+]([O-])c1cccc(/C=N/Nc2ncc(Br)cn2)c1,16.8% (inactive),
COc1cc(CN2CCN(Cc3ccc(C)cc3)CC2)c([N+](=O)[O-])cc1OC,,56.2 µM (active)
CN1CCN(CCCCOc2ccccc2-c2ccccc2)CC1,,56.2 µM (active)
Cc1sc(NC(=O)C2C3CCC(O3)C2C(=O)O)c(C(=O)OC(C)C)c1-c1ccc(Cl)cc1 (stereo not drawn),,56.2 µM (active)
COc1ccccc1N1CCN(C(=O)c2cc(=O)c3cc(C)ccc3o2)CC1,-2.28% (inactive),
CC(=O)N1C(=O)/C(=C2\SC(=S)N(NC(=O)c3ccc(O)cc3)C2=O)c2ccccc21,,50.1 µM (active)
Cc1ccc(C(=O)N/C(=C/c2ccco2)C(=O)NCCc2c[nH]c3ccccc23)cc1C,21.3% (inactive),
Cc1cc(C)c2c(=O)[nH]c(SCC(=O)Nc3ccc(Br)cc3)nc2n1,1.73% (inactive),
COC(=O)c1ccc(COC(=O)c2cnc(Cl)c(Cl)c2)cc1,-10.6% (inactive),
CC1CC(C)CN(C(=O)C2CC(=O)N(c3ccc(F)cc3)C2)C1 (stereo not drawn),0.935% (inactive),
O=C(O)COc1nsnc1N1CCOCC1,18.9% (inactive),
Nc1nnnn1/N=C/c1cccc(Br)c1,2.63% (inactive),

SMILES,"largest response in the series, negative = inhibition",Potency
Cc1ccc(NC(=O)Cn2nnc(C(=O)NCc3ccco3)c2N)c(C)c1,-4.99% (inactive),
Cc1ccc(Cc2c(C)nc3nc(SCC(=O)NCCN4CCOCC4)nn3c2C)cc1,-2.31% (inactive),
S=c1[nH]nc2c3c4c(sc3ncn12)CCCC4,,56.2 µM (active)
N#Cc1c(-c2ccc(Cl)cc2)c2c([nH]c1=S)CCCC2,-5.85% (inactive),
COc1ccc(C(=O)O/N=C(\N)c2ccccn2)cc1[N+](=O)[O-],9.71% (inactive),
Cc1cccc(C)c1OCC(=O)NC(Cc1c[nH]c2ccccc12)C(=O)O (stereo not drawn),12.2% (inactive),
O=C(CN1CCN(S(=O)(=O)c2cc(Cl)ccc2Cl)CC1)c1ccc(O)c(O)c1,,50.1 µM (active)
COc1ccc(/C=C2\SC(=S)N(CCC(=O)Nc3ccccn3)C2=O)cc1OC,11% (inactive),
CCC(C)(C)NC(=O)C(c1ccc(OC)cc1)N(C(=O)CCC(=O)Nc1cc(C)on1)c1ccc(OC)cc1OC (stereo not drawn),11.3% (inactive),
COc1ccc(C=Nc2cccc3ncccc23)cc1,-8.45% (inactive),
CCOc1ccccc1N1CCN(C(=S)Nc2ccc(S(N)(=O)=O)cc2)CC1,-3.97% (inactive),
Nc1ccccc1Sc1ccc(C(F)(F)F)cc1[N+](=O)[O-],4.01% (inactive),
Cc1cc(C)nc(NNC2=CC(=O)CC(C)(C)C2)n1,,22.4 µM (active)
O=C(COC(=O)C12CC3CC(CC(C3)C1)C2)NCc1ccco1,-10.5% (inactive),
CCc1ccccc1NC(=O)c1ccc2c(c1)CCN2S(C)(=O)=O,10.6% (inactive),
COc1ccc(-c2c3c(=O)n(C)c(=O)n(C)c3cn2-c2cccc(OC)c2)cc1,3.62% (inactive),
Cc1cc(C(F)(F)F)nc(SCC(=O)Nc2nccs2)n1,-13.1% (inactive),
Fc1ccc(-c2ccc(-c3nn4c(-c5ccco5)nnc4s3)o2)cc1,,17.8 µM (active)
O=S(=O)(c1ccccc1)N(Cc1cccc(F)c1)c1ccccc1,13.8% (inactive),
Cc1nc([N+](=O)[O-])cn1CC(=O)Nc1ccc(Cl)cc1,16.2% (inactive),
Cc1c(CC(=O)N2CCN(C(=O)C3COc4ccccc4O3)CC2)c(=O)oc2c(O)c(O)ccc12 (stereo not drawn),-23.7% (inactive),
O=C(O)CCCC(=O)N1N=C(c2ccco2)CC1c1ccco1 (stereo not drawn),5.11% (inactive),
Cc1ccn(C(CC(=O)c2ccc(Br)cc2)C(=O)O)n1 (stereo not drawn),,22.4 µM (active)
Cc1[nH][nH]c(=O)c1C(c1ccc2c(c1)OCO2)c1c(C)[nH][nH]c1=O,5.9% (inactive),

SMILES,"largest response in the series, negative = inhibition",Potency
Cc1c(NC(=O)c2cc(-c3ccc(Br)cc3)on2)c(=O)n(-c2ccccc2)n1C,2.71% (inactive),
COc1cc2ccccc2cc1C(=O)Nc1nc(C)c(C(C)=O)s1,-2.33% (inactive),
COc1ccc(C)cc1NC(=O)CN(C)S(=O)(=O)c1ccc2c(c1)n(C)c(=O)c(=O)n2C,13.5% (inactive),
O=C(COC(=O)c1cccs1)Nc1ccccc1Cl,3.72% (inactive),
CCOc1ccccc1NC(=O)Cn1nnc(C(=O)NCc2cccs2)c1N,,50.1 µM (active)
COc1ccc(CCNC(=O)NS(=O)(=O)c2ccc(C)cc2)cc1OC,17.5% (inactive),
Cc1ccc(S(=O)(=O)c2c[nH]c3ccc(C)cc3c2=O)cc1,18.3% (inactive),
O=C(Nc1cccc(Cl)c1)OCc1ccccn1,3.07% (inactive),
Cc1cc(-c2cccs2)nc(-n2cccc2)n1,1.03% (inactive),
COc1cccc(C2Nc3cccc4cccc(c34)N2)c1,6.1% (inactive),
CC(C)[C@@H](NC(=O)OC(C)(C)C)C(=O)NCC1CCC(C(=O)N[C@@H](Cc2ccccc2)C(=O)O)CC1 (stereo partly drawn),6.54% (inactive),
Cc1cccc(NC(=O)c2sc3nc(N4CCOCC4)c4c(c3c2N)CCCC4)c1,,17.8 µM (active)
COc1cc(C(=O)NC(=S)NCc2ccco2)cc(OC)c1OC,,44.7 µM (active)
COCCOC(=O)C1=C(C)NC(=O)NC1c1cc2c(cc1Br)OCO2 (stereo not drawn),10.6% (inactive),
CNc1ccc(NC(C)=O)cc1[N+](=O)[O-],18.8% (inactive),
O=C(Nc1nc2ccccc2s1)c1ccc2c(c1)OCO2,16.2% (inactive),
N#Cc1cc([N+](=O)[O-])ccc1NCC1CCCO1 (stereo not drawn),13.1% (inactive),
O=c1cc(-c2ccc(O)cc2)oc2c([C@@H]3O[C@H](CO)[C@@H](O)[C@H](O)[C@H]3O)c(O)cc(O)c12,-2.52% (inactive),
COc1cc(NS(=O)(=O)c2ccc(NC(=S)NC(=O)c3ccc(Br)cc3)cc2)ncn1,1.72% (inactive),
O=C(O)CC/C(=C\c1cc2c(cc1Br)OCO2)c1nc2ccccc2s1,,50.1 µM (active)
O=C(COc1ccccc1)Nc1ccc(C(=O)N2CCCC2)cc1,22.7% (inactive),
Cc1ccc(NS(=O)(=O)c2cn(C)c(=O)n(C)c2=O)c(C)c1,8.01% (inactive),
CCOC(=O)/C(C#N)=C/c1ccc(N2CCCCC2)cc1,-25.4% (inactive),
Cc1ccc(OCC(=O)Nc2ccc(N3CCN(C(=O)c4ccco4)CC3)cc2)c(C)c1,-9.57% (inactive),

SMILES,"largest response in the series, negative = inhibition",Potency
O=C(c1ccccc1F)N(Cc1ccccc1)Cc1ccccc1,9.85% (inactive),
CN1CCN(CCCCOc2cccc3ccccc23)CC1,4.87% (inactive),
C#CCOc1ccccc1/C=C1/C(=O)ON=C1C,,50.1 µM (active)
O=C(CCCN1C(=O)/C(=C\c2ccco2)SC1=S)Nc1cccc2ccccc12,,56.2 µM (active)
COC(=O)c1cccc(-n2[nH]nnc2=S)c1,,15.8 µM (active)
CSc1n[nH]c(=S)n1N,,44.7 µM (active)
COc1cccc(NC(=O)C(=O)c2cn(CC(=O)N3CCOCC3)c3ccccc23)c1,11.1% (inactive),
CC(=O)c1cc2c(cc1NC(=O)Cn1nc(-c3ccc(F)cc3)ccc1=O)OCO2,8.25% (inactive),
COc1ccc(-c2nnc3ccc(SCc4ccccc4)nn23)cc1,-4.23% (inactive),
Cc1cccc(CNc2cc(-c3ccccc3Cl)ncn2)c1,20.2% (inactive),
O=C(COCc1cc(-c2ccc3c(c2)OCO3)on1)N1CCN(c2cccc(Cl)c2)CC1,-5.35% (inactive),
CC/C(C)=N/Nc1nc2sc3c(c2c(=O)[nH]1)CC(C)(C)OC3,,39.8 µM (active)
O=c1[nH]c(=S)[nH]c2[nH]c(=S)[nH]c12,,3.16 µM (active)
CCC(=O)Nc1ccc(-c2ccc(N3CCCCC3)nn2)cc1,14.4% (inactive),
O=C(C1CCCO1)N1CCN(S(=O)(=O)c2ccc(Br)cc2)CC1 (stereo not drawn),-3.46% (inactive),
O=C(Nc1ccccc1)c1ccco1,19.8% (inactive),
CCCCC(c1nnnn1CS(=O)(=O)c1ccc(C)cc1)N1CCC(C(N)=O)CC1 (stereo not drawn),13.9% (inactive),
CCOc1ccc2nc(SC(CC)C(=O)Nc3cc(C)on3)sc2c1 (stereo not drawn),9.59% (inactive),
CCn1cc(C(=O)N[C@@H](C)C(=O)NCCO)c(=O)c2cc3c(cc21)OCO3,20.9% (inactive),
Brc1ccccc1/C=N/Nc1nc2ccccc2o1,-1.43% (inactive),
CC(=N\NC(=O)c1cc(Br)ccc1O)/C(=N/O)C(=O)Nc1ccccc1,16.6% (inactive),
